Source: the supplement of paper PMC4466140

Legend:
Assay in all cases: SPOT peptide array binding signal intensity (averaged, normalized) (arbitrary units (background-subtracted, floor 0; scale differs between SH3 domains)); higher = stronger binding of the SH3 domain to the peptide
[1] = molecular target: AgAbp1
Outline: (§1)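 SH3 domains from four yeast species were expressed as GST fusions in E. coli BL21(DE3) and purified on glutathione Sepharose. Each was incubated at 10 μg/ml overnight at 4°C in TBS-based blocking buffer on cellulose membranes bearing synthetic 15-mer peptides, in which serines replaced cysteines. Bound protein was detected with anti-GST antibody, an HRP anti-mouse secondary and luminol, then imaged and quantified with Genespotter. The binding signal is the normalized, background-subtracted spot intensity averaged over replicates, in arbitrary units that are not the same from one domain to another.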

[2] = molecular target: AgBbc1
Outline: as §1

[3] = molecular target: AgBem1-D1
Outline: as §1

[4] = molecular target: AgBzz1-D1
Outline: as §1

[5] = molecular target: AgBzz1-D2
Outline: as §1

[6] = molecular target: AgCyk3
Outline: as §1

[7] = molecular target: AgFus1
Outline: as §1

[8] = molecular target: AgHof1
Outline: as §1

[9] = molecular target: AgHse1
Outline: as §1

[10] = molecular target: AgLsb1
Outline: as §1

[11] = molecular target: AgLsb4
Outline: as §1

[12] = molecular target: AgMyo5
Outline: as §1

[13] = molecular target: AgNbp2
Outline: as §1

[14] = molecular target: AgRvs167
Outline: as §1

[15] = molecular target: AgSho1
Outline: as §1

[16] = molecular target: AgSla1-D1-D2
Outline: as §1

[17] = molecular target: AgSla1-D3
Outline: as §1

[18] = molecular target: CaAbp1-D1
Outline: as §1

[19] = molecular target: CaAbp1-D2
Outline: as §1

[20] = molecular target: CaBbc1
Outline: as §1

[21] = molecular target: CaBem1-D1
Outline: as §1

[22] = molecular target: CaBzz1-D1
Outline: as §1

[23] = molecular target: CaBzz1-D2
Outline: as §1

[24] = molecular target: CaCyk3
Outline: as §1

[25] = molecular target: CaFus1
Outline: as §1

[26] = molecular target: CaHof1
Outline: as §1

[27] = molecular target: CaHse1
Outline: as §1

[28] = molecular target: CaLsb1
Outline: as §1

[29] = molecular target: CaLsb4
Outline: as §1

[30] = molecular target: CaMyo5
Outline: as §1

[31] = molecular target: CaNbp2
Outline: as §1

[32] = molecular target: CaRvs167
Outline: as §1

[33] = molecular target: CaRvs167-3
Outline: as §1

[34] = molecular target: CaSho1
Outline: as §1

[35] = molecular target: CaSla1-D1-D2
Outline: as §1

[36] = molecular target: CaSla1-D3
Outline: as §1

[37] = molecular target: ScAbp1
Outline: as §1

[38] = molecular target: ScBbc1
Outline: as §1

[39] = molecular target: ScBem1-D1
Outline: as §1

[40] = molecular target: ScBzz1-D1
Outline: as §1

[41] = molecular target: ScBzz1-D2
Outline: as §1

[42] = molecular target: ScCyk3
Outline: as §1

[43] = molecular target: ScFus1
Outline: as §1

[44] = molecular target: ScHof1
Outline: as §1

[45] = molecular target: ScHse1
Outline: as §1

[46] = molecular target: ScLsb1
Outline: as §1

[47] = molecular target: ScLsb2
Outline: as §1

[48] = molecular target: ScLsb3
Outline: as §1

[49] = molecular target: ScLsb4
Outline: as §1

[50] = molecular target: ScMyo3
Outline: as §1

[51] = molecular target: ScMyo5
Outline: as §1

[52] = molecular target: ScNbp2
Outline: as §1

[53] = molecular target: ScPex13
Outline: as §1

[54] = molecular target: ScRvs167
Outline: as §1

[55] = molecular target: ScSho1
Outline: as §1

[56] = molecular target: ScSla1-D1-D2
Outline: as §1

[57] = molecular target: ScSla1-D3
Outline: as §1

[58] = molecular target: SpAbp1-D1
Outline: as §1

[59] = molecular target: SpBbc1
Outline: as §1

[60] = molecular target: SpBzz1-D1
Outline: as §1

[61] = molecular target: SpBzz1-D2
Outline: as §1

[62] = molecular target: SpCyk3
Outline: as §1

[63] = molecular target: SpHof1
Outline: as §1

[64] = molecular target: SpHof1-2
Outline: as §1

[65] = molecular target: SpHof1-3
Outline: as §1

[66] = molecular target: SpHse1
Outline: as §1

[67] = molecular target: SpLsb1
Outline: as §1

[68] = molecular target: SpLsb4
Outline: as §1

[69] = molecular target: SpMyo1
Outline: as §1

[70] = molecular target: SpNbp2
Outline: as §1

[71] = molecular target: SpPex13
Outline: as §1

[72] = molecular target: SpRvs167
Outline: as §1

[73] = molecular target: SpSla1-D1-D2
Outline: as §1

[74] = molecular target: SpSla1-D3
Outline: as §1

## SHRLWLYAAPKRPKT
[1]
  SPOT peptide array binding signal intensity: 15.5
[2]
  SPOT peptide array binding signal intensity: 42
[3]
  SPOT peptide array binding signal intensity: 110
[4]
  SPOT peptide array binding signal intensity: 46
[5]
  SPOT peptide array binding signal intensity: 42
[6]
  SPOT peptide array binding signal intensity: 0.5
[7]
  SPOT peptide array binding signal intensity: 296
[8]
  SPOT peptide array binding signal intensity: 26
[9]
  SPOT peptide array binding signal intensity: 5
[10]
  SPOT peptide array binding signal intensity: 0.5
[11]
  SPOT peptide array binding signal intensity: 28.5
[12]
  SPOT peptide array binding signal intensity: 5.5
[13]
  SPOT peptide array binding signal intensity: 29.5
[14]
  SPOT peptide array binding signal intensity: 2
[15]
  SPOT peptide array binding signal intensity: 23.5
[16]
  SPOT peptide array binding signal intensity: 44
[17]
  SPOT peptide array binding signal intensity: 11
[18]
  SPOT peptide array binding signal intensity: 63
[19]
  SPOT peptide array binding signal intensity: 37.5
[20]
  SPOT peptide array binding signal intensity: 100
[21]
  SPOT peptide array binding signal intensity: 52
[22]
  SPOT peptide array binding signal intensity: 73
[23]
  SPOT peptide array binding signal intensity: 38.5
[24]
  SPOT peptide array binding signal intensity: 7
[25]
  SPOT peptide array binding signal intensity: 266
[26]
  SPOT peptide array binding signal intensity: 0.5
[27]
  SPOT peptide array binding signal intensity: 26.2
[28]
  SPOT peptide array binding signal intensity: 1.5
[29]
  SPOT peptide array binding signal intensity: 48
[30]
  SPOT peptide array binding signal intensity: 18
[31]
  SPOT peptide array binding signal intensity: 133
[32]
  SPOT peptide array binding signal intensity: 14
[33]
  SPOT peptide array binding signal intensity: 24.5
[34]
  SPOT peptide array binding signal intensity: 149
[35]
  SPOT peptide array binding signal intensity: 10.5
[36]
  SPOT peptide array binding signal intensity: 17.8
[37]
  SPOT peptide array binding signal intensity: 41
[38]
  SPOT peptide array binding signal intensity: 7.75
[39]
  SPOT peptide array binding signal intensity: 19
[40]
  SPOT peptide array binding signal intensity: 42
[41]
  SPOT peptide array binding signal intensity: 71
[42]
  SPOT peptide array binding signal intensity: 20
[43]
  SPOT peptide array binding signal intensity: 260
[44]
  SPOT peptide array binding signal intensity: 3.25
[45]
  SPOT peptide array binding signal intensity: 404
[46]
  SPOT peptide array binding signal intensity: 0.5
[47]
  SPOT peptide array binding signal intensity: 3
[48]
  SPOT peptide array binding signal intensity: 64
[49]
  SPOT peptide array binding signal intensity: ≤ 0
[50]
  SPOT peptide array binding signal intensity: 10
[51]
  SPOT peptide array binding signal intensity: 18.5
[52]
  SPOT peptide array binding signal intensity: 30
[53]
  SPOT peptide array binding signal intensity: 8.75
[54]
  SPOT peptide array binding signal intensity: 18.3
[55]
  SPOT peptide array binding signal intensity: 309
[56]
  SPOT peptide array binding signal intensity: 32
[57]
  SPOT peptide array binding signal intensity: 5
[58]
  SPOT peptide array binding signal intensity: 45
[59]
  SPOT peptide array binding signal intensity: 5
[60]
  SPOT peptide array binding signal intensity: 171
[61]
  SPOT peptide array binding signal intensity: 0.5
[62]
  SPOT peptide array binding signal intensity: 3
[63]
  SPOT peptide array binding signal intensity: 84
[64]
  SPOT peptide array binding signal intensity: 24.5
[65]
  SPOT peptide array binding signal intensity: 216
[66]
  SPOT peptide array binding signal intensity: 157
[67]
  SPOT peptide array binding signal intensity: 35.5
[68]
  SPOT peptide array binding signal intensity: 38.5
[69]
  SPOT peptide array binding signal intensity: 7.5
[70]
  SPOT peptide array binding signal intensity: 30
[71]
  SPOT peptide array binding signal intensity: 23
[72]
  SPOT peptide array binding signal intensity: 7.33
[73]
  SPOT peptide array binding signal intensity: 3
[74]
  SPOT peptide array binding signal intensity: 15

## PSRRAPLQLPQLVNK
[1]
  SPOT peptide array binding signal intensity: 15
[2]
  SPOT peptide array binding signal intensity: 8.5
[3]
  SPOT peptide array binding signal intensity: 26
[4]
  SPOT peptide array binding signal intensity: 13
[5]
  SPOT peptide array binding signal intensity: 35
[6]
  SPOT peptide array binding signal intensity: ≤ 0
[7]
  SPOT peptide array binding signal intensity: ≤ 0
[8]
  SPOT peptide array binding signal intensity: 36.5
[9]
  SPOT peptide array binding signal intensity: ≤ 0
[10]
  SPOT peptide array binding signal intensity: 214
[11]
  SPOT peptide array binding signal intensity: ≤ 0
[12]
  SPOT peptide array binding signal intensity: ≤ 0
[13]
  SPOT peptide array binding signal intensity: 3
[14]
  SPOT peptide array binding signal intensity: ≤ 0
[15]
  SPOT peptide array binding signal intensity: ≤ 0
[16]
  SPOT peptide array binding signal intensity: 6
[17]
  SPOT peptide array binding signal intensity: 1.5
[18]
  SPOT peptide array binding signal intensity: 89.5
[19]
  SPOT peptide array binding signal intensity: 52
[20]
  SPOT peptide array binding signal intensity: 279
[21]
  SPOT peptide array binding signal intensity: 11.5
[22]
  SPOT peptide array binding signal intensity: 130
[23]
  SPOT peptide array binding signal intensity: 41.8
[24]
  SPOT peptide array binding signal intensity: 3
[25]
  SPOT peptide array binding signal intensity: 23.5
[26]
  SPOT peptide array binding signal intensity: ≤ 0
[27]
  SPOT peptide array binding signal intensity: ≤ 0
[28]
  SPOT peptide array binding signal intensity: ≤ 0
[29]
  SPOT peptide array binding signal intensity: 17
[30]
  SPOT peptide array binding signal intensity: ≤ 0
